# From PubChem BioAssay (Tox21)
# Results filed as inconclusive are left out. Active and inactive are the calls of the source. The call rests on the fitted dose curve; in most records, active means well fitted activation curve with a large enough effect in the repeat runs; inconclusive means weak or mixed curves; inactive means no such curve, though single readings can be large or run the other way.
# Target: Nuclear receptor subfamily 1 group I member 2 (Rattus norvegicus) (UniProt Q9R1A7)
# Assay: Rat pregnane X receptor (rPXR) activation by small molecules, qHTS assay (AID 1346983); further: nearly all actives have a fitted effect of over 20% in size
# Details: rPXR luciferase reporter cells, One-Glo luminescence, 24 h; active compounds read high
# From the text: National Center for Advancing Translational Sciences [NCATS] NIH Chemical Genomics Center [NCGC] U.S. Environmental Protection Agency [EPA] National Institutes of Environmental Health Sciences [NIEHS] National Toxicology Program [NTP] Assay overview: The Pregnane X receptor (PXR), a ligand activated nuclear receptor plays a critical role in the regulation of genes involved in drug metabolism and transporters. PXR binds xenobiotics and when compounds interact with PXR produces enhanced expression of CYP3A genes. In humans PXR activation and CYP3A4 induction can be problematic due to their interactions with co-medicated drugs and decrease their efficacy or increase their own metabolism. However, there are known species-specific differences with regard to PXR activation that should be taken into account when animal PXR data are extrapolated to humans. A cell based rat PXR (rPXR) assay (developed by Puracyp, Inc., CA) was used to assess the activation of rPXR.
# Assay Protocol Summary: rPXR cells were dispensed at 2,000 per well in 5uL of assay medium into white, solid-bottom 1536-well plates using a Multidrop Combi dispenser (Thermo Scientific). The assay plates were incubated at 37 C for 5hr before transferring 23 nL of test compounds dissolved in DMSO and positive control via Pintool station (Wako). The assay plates were incubated at 37 C for 24 hr. Then 5ul One-Glo assay reagent (Promega) was added to each plate by a Flying Reagent Dispenser (FRD, Aurora Discovery) and following 30 min incubation at room temperature, luciferase activity was quantified on a ViewLux plate reader (Perkin Elmer).
# On the % scale 0 is the no-effect control and ±100 the full control effect.
# Nuclear receptor subfamily 1 group I member 2 (Rattus norvegicus), sequence (Q9R1A7 whole entry, looked up): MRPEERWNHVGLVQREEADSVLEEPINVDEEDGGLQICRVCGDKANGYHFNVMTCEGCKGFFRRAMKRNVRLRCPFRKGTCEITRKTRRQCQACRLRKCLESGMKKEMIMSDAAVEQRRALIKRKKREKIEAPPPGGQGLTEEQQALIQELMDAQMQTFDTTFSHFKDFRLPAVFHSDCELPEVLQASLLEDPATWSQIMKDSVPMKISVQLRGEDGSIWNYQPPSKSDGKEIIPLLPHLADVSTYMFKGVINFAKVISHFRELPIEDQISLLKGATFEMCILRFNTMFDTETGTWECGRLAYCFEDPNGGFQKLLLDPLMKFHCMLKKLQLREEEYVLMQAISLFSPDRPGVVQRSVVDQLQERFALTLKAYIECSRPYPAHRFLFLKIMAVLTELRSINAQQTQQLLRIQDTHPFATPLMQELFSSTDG
row,SMILES,max activation
1,CC1=C(C(=O)O)N2C(=O)[C@@H](NC(=O)[C@H](N)c3ccc(O)cc3)[C@H]2SC1,-3.3% (inactive)
2,Nc1ncnc(Nc2ccccc2)n1,2.76% (inactive)
3,NS(=O)(=O)c1ccc(NC(=O)CCC(=O)O)cc1,-2.26% (inactive)
4,N[C@@H](COP(=O)(O)O)C(=O)O,-0.35% (inactive)
5,O=C(O)Cc1cn(-c2ccccc2)nc1-c1ccc(Cl)cc1,-1.93% (inactive)
6,CC(C)=O,-0.452% (inactive)
7,CC(=C(CCOC(=O)C(C)C)SSC(CCOC(=O)C(C)C)=C(C)N(C=O)Cc1cnc(C)nc1N)N(C=O)Cc1cnc(C)nc1N,-2.83% (inactive)
8,Cc1ccsc1/C=C/C1=NCCCN1C,-1.84% (inactive)
9,COc1ccc(S(=O)(=O)N2c3ccc(Cl)cc3[C@@](O)(c3ccccc3Cl)[C@H]2C(=O)N2CCC[C@@H]2C(N)=O)cc1OC,11.3% (inactive)
10,O=C1c2cccc3c2[C@H](CCC3)CN1[C@@H]1CN2CCC1CC2,-9.35% (inactive)
11,CC(=O)NCc1c(I)c(NC(C)=O)c(I)c(C(=O)O)c1I,-0.535% (inactive)
12,CCOC(=O)[C@H](CCc1ccccc1)N[C@@H](C)C(=O)N1C(=O)N(C)C[C@H]1C(=O)O,-1.3% (inactive)
13,N[C@@H](CCC(=O)N[C@@H](CS)C(=O)NCC(=O)O)C(=O)O,3.38% (inactive)
14,O=C(NCCN1CCOCC1)c1ccc(Cl)cc1,1.47% (inactive)
15,CC(C)NCC(O)COc1ccc(COCCOC(C)C)cc1 (stereo not given),-3.07% (inactive)
16,C[C@H](N)[C@H](O)c1cccc(O)c1,-0.575% (inactive)
17,O=C(CS(=O)Cc1ccco1)NC/C=C\COc1cc(CN2CCCCC2)ccn1 (stereo not given),-0.727% (inactive)
18,Cc1cc2cc3c(C)cc(=O)oc3c(C)c2o1,1.62% (inactive)
19,CCCCCCOc1ccccc1C(N)=O,6.49% (inactive)
20,O=C(NCC(O)CO)c1c(I)c(C(=O)NCC(O)CO)c(I)c(N(CCO)C(=O)CO)c1I (stereo not given),-4.62% (inactive)

row,SMILES,max activation
1,COC(=O)c1ccccc1C(=O)c1ccc(OCCN2CCCCC2)cc1,-0.568% (inactive)
2,COc1cc(NS(=O)(=O)c2ccc(N)cc2)nc(OC)n1,-2.35% (inactive)
3,O=C(CCN1CCN(CCO)CC1)N1c2ccccc2Sc2ccc(C(F)(F)F)cc21,-2.18% (inactive)
4,C[C@@H](O)[C@H]1C(=O)N2C(C(=O)O)=C(SCCN=CN)C[C@H]12,-4.86% (inactive)
5,COc1ccc2c(c1OC)C(=O)O[C@@H]2[C@H]1c2c(cc3c(c2OC)OCO3)CCN1C,8.04% (inactive)
6,CC(=O)N[C@@H](CCC(=O)O)C(=O)O,-1.49% (inactive)
7,COc1ccc(C2CNC(=O)C2)cc1OC1CCCC1 (stereo not given),-2.12% (inactive)
8,Cc1cccc(C)c1OCC(C)N (stereo not given),-1.45% (inactive)
9,COc1ccc2c(c1)C(=O)N(CCc1ccc(S(=O)(=O)NC(=O)NC3CCCCC3)cc1)C(=O)C2(C)C,-1.03% (inactive)
10,CCOc1cc(NC(C)=O)ccc1C(=O)OC,-4.18% (inactive)
11,COc1cc(C(=S)N2CCOCC2)cc(OC)c1OC,-2.22% (inactive)
12,Nc1ccc(S(=O)(=O)Nc2ccc(Cl)nn2)cc1,-0.0524% (inactive)
13,CC(S)C(=O)NCC(=O)O (stereo not given),-1.79% (inactive)
14,CC[C@H](C)C(=O)O[C@H]1C[C@H](O)C=C2C=C[C@H](C)[C@H](CC[C@@H](O)C[C@@H](O)CC(=O)O)[C@H]21,-0.271% (inactive)
15,COP(=O)(OC)OC(c1ccc(Cl)cc1)P(=O)(OC)OC (stereo not given),4.37% (inactive)
16,NCCS,-0.0213% (inactive)
17,O=C(Nc1ccc(Cl)c(Cl)c1)C1CC1,-0.7% (inactive)
18,CN(CCOc1ccc(NS(C)(=O)=O)cc1)CCc1ccc(NS(C)(=O)=O)cc1,-6.17% (inactive)
19,CC1(C)S[C@@H]2[C@H](N=CN3CCCCCC3)C(=O)N2[C@H]1C(=O)O,-0.392% (inactive)
20,CC(=O)NCCCCCC(=O)O,0.55% (inactive)
